# PubChem BioAssay (EPA / NIEHS)
# Values joined by “and” are separate entries in the source; they are usually repeats but may differ in a detail not shown here. Equal entries are not always repeated. Records with an inconclusive call do not appear. Where a structure was tested more than once in an assay, its records may differ in their call. Active and inactive are the calls of the source. Rule for the calls: active = hit-call score of the fitted dose curve at least 0.9, where 1 is the maximum; inconclusive = response in the unintended direction; inactive = score below 0.9.
# Biological target: Bile acid receptor (Homo sapiens) (UniProt Q96RI1)
# Sequence (Q96RI1 whole entry, looked up): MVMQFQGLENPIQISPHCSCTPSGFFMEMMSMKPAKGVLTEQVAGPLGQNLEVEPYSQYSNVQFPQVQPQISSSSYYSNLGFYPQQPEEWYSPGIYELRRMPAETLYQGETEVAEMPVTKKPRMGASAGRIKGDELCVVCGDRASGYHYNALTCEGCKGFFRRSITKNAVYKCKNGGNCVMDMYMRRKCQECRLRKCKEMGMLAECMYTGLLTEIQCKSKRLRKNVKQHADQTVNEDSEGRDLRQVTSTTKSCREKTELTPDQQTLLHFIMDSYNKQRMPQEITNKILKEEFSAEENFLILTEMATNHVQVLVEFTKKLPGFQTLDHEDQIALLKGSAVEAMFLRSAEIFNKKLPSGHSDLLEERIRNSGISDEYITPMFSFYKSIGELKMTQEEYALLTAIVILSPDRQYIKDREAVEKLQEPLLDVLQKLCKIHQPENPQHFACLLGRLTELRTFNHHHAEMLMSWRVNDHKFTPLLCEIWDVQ
# Experiment: OT_FXR_FXRSRC1_1440: Odyssey Thera (OT) 24-hour HEK293T Protein-Complementation Assay for Farnesoid X receptor/SRC-1 Co-activator (AID 2283384)
# Method: OT_FXR_FXRSRC1_1440 is a cell-based assay that uses HEK293T, a human kidney cell line, with measurements taken at 24 hours after chemical dosing in a 384-well plate.OT_FXR_FXRSRC1_1440 is one of one assay component(s) measured or calculated from the OT_FXR_FXRSRC1_1440 assay. It is designed to make measurements of protein fragment complementation, a form of binding reporter, as detected with fluorescence intensity signals by Protein-fragment Complementation technology.Data from the assay component OT_FXR_FXRSRC1_1440 was analyzed into 1 assay endpoint. This assay endpoint, OT_FXR_FXRSRC1_1440, was analyzed in the positive analysis fitting direction relative to DMSO as the negative control and baseline of activity. Using a type of binding reporter, measures of receptor for gain-of-signal activity can be used to understand the binding at the pathway-level as they relate to the gene NR1H4. Furthermore, this assay endpoint can be referred to as a primary readout, because the performed assay has only produced 1 assay endpoint. To generalize the intended target to other relatable targets, this assay endpoint is annotated to the nuclear receptor intended target family, where the subfamily is non-steroidal.
# Protein-fragment complementation assay, or PCA, is a method for the identification and quantification of protein-protein interactions. In the PCA, the proteins of interest ("bait" and "prey") are each covalently linked to fragments of a third protein (e.g. DHFR, which acts as a "reporter"). Interaction between the bait and the prey proteins brings the fragments of the reporter protein in close proximity to allow them to form a functional reporter protein whose activity can be measured.
Compound,AC50,outcome
C[C@]12C[C@H](O)[C@H]3[C@@H](CCC4=CC(=O)CC[C@@]43C)[C@@H]1CC[C@@H]2C(=O)CO,16.8 µM (active),inactive
CCOC(=O)C(C)Oc1ccc(Oc2nc3ccc(Cl)cc3o2)cc1 (stereo unspecified),,inactive
CCOC(=O)NCCOc1ccc(Oc2ccccc2)cc1,12.1 µM (active),
CCOC(=O)C(C)Oc1ccc(Oc2cnc3cc(Cl)ccc3n2)cc1 (stereo unspecified),,inactive
O=C(Nc1ccc([N+](=O)[O-])cc1Cl)c1cc(Cl)ccc1O,1.21 µM (active),
c1ccc2[nH]c(-c3cscn3)nc2c1,,inactive
Cc1nn(C)c(Oc2ccccc2)c1C=NOCc1ccc(C(=O)OC(C)(C)C)cc1,9.92 µM (active),
CC(C)(C)[C@@H](O)[C@@H](Cc1ccc(Cl)cc1)n1cncn1,,inactive
CCCCOC(=O)[C@@H](C)Oc1ccc(Oc2ccc(C(F)(F)F)cn2)cc1,,inactive
CCCN(CCC)c1c([N+](=O)[O-])cc(C(F)(F)F)c(N)c1[N+](=O)[O-],50 µM (active),
CCCCOC(=O)C(C)Oc1ccc(Oc2ccc(C(F)(F)F)cn2)cc1 (stereo unspecified),,inactive
CCCCOCCOCCOCc1cc2c(cc1CCC)OCO2,,inactive
C[C@]12CC[C@@H]3c4ccc(O)cc4C[C@@H](CCCCCCCCCS(=O)CCCC(F)(F)C(F)(F)F)[C@H]3[C@@H]1CC[C@@H]2O (stereo partly specified),,inactive
CCCOC(=O)c1ccc(C(=O)OCCC)nc1,13.2 µM (active),
O=C(c1ccc(O)cc1O)c1ccc(O)cc1O,50 µM (active) and 28 µM (active),
O=C(O)C1(C(=O)Nc2ccc(Cl)cc2Cl)CC1,,inactive
CCOC(=O)c1ccc(O)cc1,,inactive
C#CCOC(=O)[C@@H](C)Oc1ccc(Oc2ncc(Cl)cc2F)cc1,,inactive
O=C(c1ccccc1)C1CCCCC1,,inactive
CCC(C)OC(=O)N1CCCCC1CCO (stereo unspecified),,inactive
